Screen size: about 2,300 compounds; about 1,500 (65%) were called active. How the calls were made is not given here. So high a share suggests a set chosen from earlier hits. This is one part of the list. Results with a measured potency or affinity are listed apart.
Assay: replicating M. tuberculosis growth inhibition, dose response, non-replicating M. tuberculosis project, H37Rv (AID 492952);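 further: Mycobacterium tuberculosis grown in culture; growth inhibition read after a week of incubation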
Details: series mostly up to 50 µM

SMILES | outcome
CCn1cc(C(=O)NC(C)C23CC4CC(CC(C4)C2)C3)cn1 (configuration not stated) | inactive
CN(C)CCC(=O)N1c2ccccc2Sc2ccc(Cl)cc21 | inactive
CCOC(=O)Nc1ccc2c(c1)N(C(=O)CCCl)c1ccccc1[S@]2=O | inactive
Cc1ccc(C)c(NC(=O)COC(=O)c2cc3ccccc3oc2=O)c1 | inactive
O=Cc1coc2ccc3ccccc3c2c1=O | inactive
CCOc1ccccc1OC(=O)c1cc2ccccc2oc1=O | inactive
CC1(c2nnc(Cc3ccccc3)o2)CC(c2ccccc2[N+](=O)[O-])=NO1 (configuration not stated) | inactive
C/C(=N\O)c1cc(Cl)ccc1O | inactive
CC(C)=CCN1CCN(Cc2cn(C(C)C)c3ccccc23)CC1CCO (configuration not stated) | inactive
CCOc1ccc(-c2ccc(C=O)o2)c([N+](=O)[O-])c1 | inactive
O=[N+]([O-])c1ccc(N2CCCCCC2)c2nonc12 | inactive
CC(C)N1CCc2c(sc(NC(=O)CCS(=O)(=O)c3ccccc3)c2C#N)C1 | inactive
CSC1=NSC2=NC(=O)/C(=C\c3cccs3)C(=N)N12 | inactive
N=C1/C(=C\c2coc3ccccc3c2=O)C(=O)N=C2SC=CN12 | inactive
COc1ccc(C(=O)CC(=O)C(=O)NCCc2cccc(C)c2)cc1 | inactive
c1cncc(-c2noc(CC3CCCCC3)n2)c1 | inactive
O=C(CCSc1ccc(Cl)cc1)Nc1cccnc1 | inactive
CC[n+]1c(/C=C(\C)Nc2ccccc2)sc2ccccc21 | inactive
Cc1nnc(C)n1/N=C/c1cc(Br)cc(Br)c1O | inactive
COc1cc(C2C3=C(CC(C)(C)CC3=O)OC(N)=C2[N+](=O)[O-])ccc1O (configuration not stated) | inactive
CCOC(=O)CC(NS(=O)(=O)Cc1ccccc1)c1ccc(C)cc1 (configuration not stated) | inactive
CCOc1ccc(NC(=O)c2nnn(CC(=O)Nc3ccccc3OC)c2N)cc1 | inactive
COc1ccc(NC(=O)c2nc3ccccc3s2)cc1 | inactive
COc1cccc(NC(=O)c2ccc(C(=O)c3ccccc3)o2)c1 | inactive
COC(=O)COc1ccc(S(=O)(=O)N2CCN(c3ccccc3F)CC2)cc1 | inactive
O=S(=O)(c1ccc(OCC2CO2)cc1)c1ccc(OCC2CO2)cc1 (configuration not stated) | inactive

SMILES | outcome
Cc1ccc(CC(=O)N2CCN(c3ccc([N+](=O)[O-])cc3)CC2)cc1 | inactive
O=C(Nc1ccc(N2CCN(C(=O)c3ccco3)CC2)c(Cl)c1)c1cccs1 | inactive
O=C(NNC(=O)c1cccs1)c1ccc(Br)o1 | inactive
O=C(c1cccs1)N1CCN(c2ccc(Cl)cc2)CC1 | inactive
Cc1nc2ccc(OC(=O)c3ccccc3)cc2s1 | inactive
Cc1ccc(-c2nnc(-c3ccccc3)o2)cc1 | inactive
O=C(COC(=O)CCC(=O)c1ccc(F)cc1)Nc1ccc(F)cc1F | inactive
O=C(NNC(=O)c1ncc(Cl)c(Cl)c1Cl)c1ccc(F)cc1 | inactive
O=C1c2ccccc2CC1Sc1nnc(-c2ccncc2)o1 (configuration not stated) | inactive
C/C(=N\NC(=O)c1cccc(Cl)c1)C1C(=O)c2ccccc2C1=O | inactive
O=C(Nc1ccc(Cl)cc1Cl)c1cccc(N2C(=O)C=CC2=O)c1 | inactive
CCOc1ccccc1NC(=O)COn1nnc2ccc(Cl)cc21 | inactive
O=S(=O)(CCN1CCN(c2ccccn2)CC1)c1ccc(Cl)cc1Cl | inactive
CC(=O)c1ccc(-c2nnc(CCC(=O)N(C)Cc3cccc4cnccc34)o2)s1 | inactive
O=C(COc1cccc2ccccc12)Nc1ccc(Cl)cc1C(=O)O | inactive
CCOC(=O)c1csc(COc2ccccc2Cl)n1 | inactive
O=C(Nc1nccs1)c1ccc(COc2ccc(Cl)cc2)o1 | inactive
N=c1oc2ccc(Cl)cc2cc1C(=O)NC1CCCCCC1 | inactive
CCOc1cccc2cc(C(=O)NC(C)c3ccccc3)c(=N)oc12 (configuration not stated) | inactive
CCOC(=O)NC(=O)COC(=O)CCCSc1nc2ccccc2s1 | inactive
CCNC(=O)NC(=O)C(C)OC(=O)CCCSc1nc2ccccc2s1 (configuration not stated) | inactive
CCOC(=O)C(=O)Cc1nc2ccccc2s1 | inactive
CC(C)CNc1nc(=S)nc(N(C)C)[nH]1 | inactive
COc1ccc(S(=O)(=O)NCc2ccc3c(c2)cc(C)n3C)cc1 | inactive
CCOC(=O)c1c(-c2ccccc2)csc1NC(=O)CCN1CCOCC1 | inactive
CC(NC(=O)OCc1ccccc1)c1ccccc1 (configuration not stated) | inactive

SMILES | outcome
COc1ccc2cc(C(=O)NCc3ccccc3CN3CCCC3)ccc2c1 | inactive
CCCCn1nnc(NC(=O)COc2ccc(Cl)c(C)c2)n1 | inactive
O=c1c2c([N+](=O)[O-])cc([N+](=O)[O-])cc2nc2ccccn12 | inactive
COc1cc(Cl)cc(/C=N/NC(N)=O)c1O | inactive
CCSc1nc(O)c(C2OC(=O)c3c2ccc(OC)c3OC)c(=O)n1-c1ccccc1 (configuration not stated) | inactive
NCCNc1ccc([N+](=O)[O-])c2cccnc12 | inactive
C/C(=N\NC(=O)c1ccco1)c1cc(Cl)sc1Cl | inactive
C/C(=N/NC(=O)c1ccco1)c1ccc(Br)s1 | inactive
Cc1cccnc1NC(=O)COc1ccc2oc3c(c2c1)CCCC3 | inactive
CCOC(=O)N1CCN(c2cc(C)c([N+](=O)[O-])cc2F)CC1 | inactive
Cc1ccc(NC(=O)c2noc(C(C)C)c2[N+](=O)[O-])cc1 | inactive
O=c1ccn(-c2ccccc2)[nH]1 | inactive
Cc1ccnc(-n2sc3ccccc3c2=O)n1 | inactive
COc1ccc(OCc2n[nH]c(=S)o2)cc1 | inactive
O=c1oc(-c2ccccc2[N+](=O)[O-])nc2ccccc12 | inactive
C=CC(=O)Oc1ccc(N2Cc3ccccc3C2=O)cc1 | inactive
CN1CCN(Cc2cc(C(C)(C)C)c(O)c(C(C)(C)C)c2)CC1 | inactive
CCCn1c(O)c(N=NC(=O)c2ccco2)c2ccccc21 | inactive
CCCN1C(=O)SC(CC(=O)Nc2ccccc2)C1=O (configuration not stated) | inactive
CCCCn1c(N)c(-c2nc3ccccc3o2)c2c([N+](=O)[O-])nn(CC)c(=O)c21 | inactive
C/C(=N\NC(=O)c1ccccc1)c1nc2ccccc2n1C | inactive
Cc1cccc(CSc2nnc(-c3ccco3)o2)c1 | inactive
Cc1cc(C)c(OCC(=O)Nc2nnc(-c3ccco3)o2)c(C)c1 | inactive
CN(/N=C/c1ccc([N+](=O)[O-])o1)c1ccccc1 | inactive
CC1=CN2C(=N)/C(=C/c3ccc([N+](=O)[O-])o3)C(=O)N=C2S1 | inactive

From PubChem BioAssay AID492952 (Southern Research Specialized Biocontainment Screening …, 2010)
